# From PubChem BioAssay (Tox21)
# Unmarked numbers belong to inactive results. Records with an inconclusive call do not appear. Entries that show only a call come without a potency. Calls of active or inactive are those of the source. Unless noted, calls come from the whole dose curve; as a rule, active = well fitted curve in the direction sought with a large enough effect in the repeat runs; inconclusive = weak or mixed curves; inactive = no such curve, though single readings can be large; an effect the other way counts as inactive or inconclusive.
# Assays:
# [1] = qHTS assay to identify small molecule agonists of the estrogen receptor alpha (ER-alpha) signaling pathway in the presence of an antagonist - cell viability counter screen (AID 1259386);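 note: cells exposed to compounds for 22 h at 37 °C before the viability read; nearly all actives have a fitted effect of over 30% in size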; note: potency is the fitted concentration of half-maximal effect; for activity change, negative = cytotoxicity: series mostly up to about 92 µM
# How it was run: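 VM7Luc4E2, stripped-serum pre-culture 5 d; 24hr plating; +ICI-182,780 10.0nM final; cpds 15 conc, 22hr, 37C/5% CO2; CellTiter-Fluor added at 21hr, fluorescence 1hr later.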
# [2] = target: Progesterone receptor (Homo sapiens) (UniProt P06401); assay: qHTS assay to identify small molecule agonists of the progesterone receptor (PR) signaling pathway (AID 1346784; calls by dose curve; note: nearly all actives have a fitted effect of over 30% in size; note: potency is the fitted concentration of half-maximal effect)
# Sequence of Progesterone receptor (Homo sapiens) (P06401 whole entry, looked up): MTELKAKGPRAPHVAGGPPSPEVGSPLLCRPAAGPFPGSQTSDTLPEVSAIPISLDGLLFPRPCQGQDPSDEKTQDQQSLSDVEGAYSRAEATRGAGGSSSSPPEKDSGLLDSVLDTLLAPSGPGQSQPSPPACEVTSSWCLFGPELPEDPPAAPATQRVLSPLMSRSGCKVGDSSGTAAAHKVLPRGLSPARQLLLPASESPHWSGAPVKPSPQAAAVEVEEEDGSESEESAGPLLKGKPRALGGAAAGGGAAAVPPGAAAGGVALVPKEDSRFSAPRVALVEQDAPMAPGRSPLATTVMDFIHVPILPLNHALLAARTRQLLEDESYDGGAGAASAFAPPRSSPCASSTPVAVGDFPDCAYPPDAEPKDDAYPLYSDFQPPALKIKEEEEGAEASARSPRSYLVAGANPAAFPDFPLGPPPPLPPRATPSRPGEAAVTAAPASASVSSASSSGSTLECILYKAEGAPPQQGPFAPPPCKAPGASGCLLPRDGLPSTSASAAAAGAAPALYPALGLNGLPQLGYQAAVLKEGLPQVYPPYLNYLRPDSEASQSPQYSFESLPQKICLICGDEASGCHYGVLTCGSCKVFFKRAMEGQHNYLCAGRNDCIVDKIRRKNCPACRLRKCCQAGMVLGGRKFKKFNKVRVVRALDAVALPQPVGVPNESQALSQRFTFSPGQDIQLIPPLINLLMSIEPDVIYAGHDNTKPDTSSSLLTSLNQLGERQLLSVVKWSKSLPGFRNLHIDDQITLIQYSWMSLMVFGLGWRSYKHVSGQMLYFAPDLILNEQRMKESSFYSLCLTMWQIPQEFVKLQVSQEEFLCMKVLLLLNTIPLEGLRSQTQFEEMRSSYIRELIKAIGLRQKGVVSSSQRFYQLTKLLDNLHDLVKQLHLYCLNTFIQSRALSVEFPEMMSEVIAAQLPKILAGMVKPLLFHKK
# How it was run: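 The screen uses PR-UAS-bla HEK 293T cells in charcoal-stripped serum (2%). Compounds are applied for 16 hr at 37C after a 6 hr pre-incubation, and reporter activity is detected with a FRET beta-lactamase substrate after 2 hr at room temperature.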
# [3] = target: Progesterone receptor (Homo sapiens) (UniProt P06401); assay: qHTS assay to identify small molecule antagonists of the progesterone receptor (PR) signaling pathway (AID 1346795; active = well fitted inhibition curve with a large enough effect in the signal ratio in the repeat runs, not every such curve was filed as active; the % refers to the signal ratio)
# How it was run: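 After 6 hr plating at 37C in 2% stripped-serum medium, PR-UAS-bla HEK293T cells got compounds, then 1 nM R5020. Sixteen hours later, LiveBLAzer substrate was applied for 2 hr at room temperature and fluorescence was recorded.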
# [4] = qHTS assay to identify small molecule antagonists of the progesterone receptor (PR) signaling pathway - cell viability counter screen (AID 1346798); note: series mostly up to about 92 µM; nearly all actives have a fitted effect of over 50% in size
# How it was run: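 Viability was determined by ATP-based luminescence (CellTiter-Glo) in PR-UAS-bla HEK293T cells cultured in 2% charcoal-stripped serum and incubated 16 hr with compounds under R5020 stimulation.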
# [5] = qHTS assay to identify small molecule agonists of the progesterone receptor (PR) signaling pathway - cell viability counter screen (AID 1346799; calls by dose curve; note: nearly all actives have a fitted effect of over 45% in size)
# How it was run: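 Viability was scored by ATP luminescence (CellTiter-Glo, 30 min, room temperature) in the same wells used for the reporter readout, after 16 hr compound exposure of PR-UAS-bla HEK293T cells.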
# [6] = qHTS assay to identify small molecule antagonists of the TGF-beta/Smad signaling pathway - cell viability counter screen (AID 1346824); note: nearly all actives have a fitted effect of over 50% in size
# How it was run: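 SBE-bla HEK 293T cells, incubated overnight, then compound plus 0.25 ng/mL TGF-beta1 (stock added) for 5 hr at 37 C. Viability was read in the same wells by CellTiter-Glo luminescence after 30 min at room temperature.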
# [7] = qHTS assay to identify small molecule agonists of the TGF-beta/Smad signaling pathway (AID 1346859; active = well fitted activation curve with a large enough effect in the signal ratio in the repeat runs, not every such curve was filed as active; the % refers to the signal ratio; note: series mostly up to about 77 µM)
# How it was run: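 Dual-wavelength fluorescence (460/530 nm emission) quantified beta-lactamase expression under the Smad binding element in HEK 293T cells following 5 hr compound treatment at 37 C.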
# [8] = target: Thyrotropin-releasing hormone receptor (Homo sapiens) (UniProt P34981); assay: qHTS assay to identify small molecule antagonists of the thyrotropin-releasing hormone receptor (TRHR) signaling pathway (AID 1346877; active = well fitted inhibition curve with a large enough effect in the repeat runs, not every such curve was filed as active; note: series mostly up to about 51 µM)
# Sequence of Thyrotropin-releasing hormone receptor (Homo sapiens) (P34981 whole entry, looked up): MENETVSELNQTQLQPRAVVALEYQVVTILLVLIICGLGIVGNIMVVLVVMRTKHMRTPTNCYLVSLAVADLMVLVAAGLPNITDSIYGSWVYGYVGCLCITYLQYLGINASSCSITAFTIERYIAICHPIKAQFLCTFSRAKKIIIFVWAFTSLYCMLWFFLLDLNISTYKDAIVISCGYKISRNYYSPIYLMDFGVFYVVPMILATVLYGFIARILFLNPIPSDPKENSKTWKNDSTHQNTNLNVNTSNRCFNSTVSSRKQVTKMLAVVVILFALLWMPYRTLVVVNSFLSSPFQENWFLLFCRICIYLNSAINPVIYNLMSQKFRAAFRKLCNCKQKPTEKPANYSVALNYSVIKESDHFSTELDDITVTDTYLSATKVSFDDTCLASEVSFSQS
# How it was run: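 Intracellular calcium fluorescence, read kinetically every second over 3 min, reports TRH-evoked signalling in HEK293 cells carrying TRHR. Test compounds were added 5 min ahead of a 1 nM TRH challenge.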
# [9] = target: Thyrotropin-releasing hormone receptor (Homo sapiens) (UniProt P34981); assay: qHTS assay to identify small molecule agonists of the thyrotropin-releasing hormone receptor (TRHR) signaling pathway (AID 1346891; calls by dose curve;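 note: HEK293 cells expressing TRHR with calcium dye readout; series mostly up to about 58 µM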)
# How it was run: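 Kinetic fluorescence (3 min, 1 s intervals) reported intracellular calcium after compound transfer onto TRHR-Hek293 cells pre-loaded with dye for 2 h at 37 °C.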
# [10] = qHTS assay to identify small molecule agonists of the TGF-beta/Smad signaling pathway - cell viability counter screen (AID 1346829); note: top concentration of the series differs between compounds; nearly all actives have a fitted effect of over 45% in size
# How it was run: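 Luminescence from CellTiter-Glo, read after a 30 min room-temperature incubation, gives cell viability of SBE-bla HEK 293T cells treated 5 hr with compounds at 37 C.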
structure (smiles),measurement,setting,value
C=CCCC(=O)/C=C/C1C(C)=CCCC1(C)C (stereo not given),Potency,[1],inactive
same,Potency,[2],inactive
same,Potency,[3],inactive
same,Potency,[4],inactive
same,Potency,[5],inactive
same,Potency,[6],inactive
same,Potency,[7],inactive
same,Potency,[8],inactive
same,outcome,[9],inactive
CC/C=C\CCCCCO,Potency,[1],inactive
same,Potency,[2],inactive
same,Potency,[3],inactive
same,Potency,[4],inactive
same,Potency,[5],inactive
same,Potency,[6],inactive
same,Potency,[7],inactive
Sc1nc2ccccc2s1,Potency,[1],inactive
same,Potency,[2],inactive
same,Potency,[3],inactive
same,Potency,[4],inactive
same,Potency,[6],inactive
same,Potency,[10],inactive
same,Potency,[7],inactive
same,Potency,[8],inactive
same,outcome,[9],inactive
CCCCCCCCCCOC(=O)c1ccccc1C(=O)OCCCCCCCC,Potency,[1],inactive
same,Potency,[2],inactive
same,Potency,[3],inactive
same,Potency,[4],inactive
same,Potency,[6],inactive
same,Potency,[10],inactive
same,Potency,[7],inactive
same,Potency,[8],inactive
same,outcome,[9],inactive
O[C@@H]([C@H](O)[C@H](O)CBr)[C@H](O)CBr,Potency,[1],inactive
same,Potency,[2],inactive
same,Potency,[3],inactive
same,Potency,[4],inactive
same,Potency,[5],inactive
same,Potency,[6],inactive
same,Potency,[7],inactive
C[C@@H](O)[C@H](N)C(=O)O,"activity change, negative = cytotoxicity",[1],2.14% [at 19 µM]
same,activation,[2],0.125% [at 19 µM]
same,"activity change, negative = inhibition",[3],8.03% [at 18.9 µM]
same,"activity change, negative = cytotoxicity",[4],-0.923% [at 18.9 µM]
same,"activity change, negative = cytotoxicity",[5],-6.31% [at 19 µM]
same,"viability change, negative = cytotoxic",[6],4.73% [at 15.8 µM]
same,activation,[7],0.576% [at 15.8 µM]
same,"activity, negative = inhibition",[8],12.1% [at 10.5 µM]
same,activation,[9],0.352% [at 11.8 µM]
CCCCCCCC/C=C\CCCCCCCCN,Potency,[1],inactive
same,Potency,[2],inactive
same,Potency,[3],inactive
same,Potency,[4],inactive
same,Potency,[5],inactive
same,Potency,[6],inactive
same,Potency,[7],inactive
same,Potency,[8],inactive
same,outcome,[9],inactive
CCOC(=O)NNc1ccc(N(CC)CC(C)O)nn1 (stereo not given),Potency,[1],inactive
same,Potency,[2],inactive
same,Potency,[3],inactive
same,Potency,[4],inactive
same,Potency,[6],inactive
same,Potency,[10],inactive
same,Potency,[7],inactive
same,Potency,[8],inactive
same,outcome,[9],inactive
OC/C=C/CO,Potency,[1],inactive
same,Potency,[2],inactive
same,Potency,[3],inactive
same,Potency,[4],inactive
same,Potency,[6],inactive
same,Potency,[10],inactive
same,Potency,[7],inactive
same,Potency,[8],inactive
same,outcome,[9],inactive
CC(C)CCOC(=O)/C=C/c1ccccc1,Potency,[1],inactive
same,Potency,[2],inactive
same,Potency,[3],inactive
same,Potency,[4],inactive
same,Potency,[5],inactive
same,Potency,[6],inactive
same,Potency,[10],inactive
same,Potency,[7],inactive
same,Potency,[8],inactive
same,outcome,[9],inactive
O=C(O)c1cc(-c2ccc(F)cc2F)ccc1O,Potency,[1],inactive
same,Potency,[2],inactive
same,Potency,[3],inactive
same,Potency,[4],inactive
same,Potency,[6],inactive
Nc1ccc(NCCO)c([N+](=O)[O-])c1,Potency,[1],30.6 µM (active)
same,Potency,[2],inactive
same,Potency,[3],inactive
same,Potency,[4],inactive
same,Potency,[5],inactive
same,Potency,[6],inactive
same,Potency,[10],inactive
same,Potency,[7],inactive
same,Potency,[8],inactive
same,outcome,[9],inactive
Cc1ccc(C(=O)O)cc1,Potency,[1],inactive
same,Potency,[2],inactive
same,Potency,[3],inactive
same,Potency,[4],inactive
same,Potency,[5],inactive
same,Potency,[6],inactive
same,Potency,[10],inactive
same,Potency,[7],inactive
same,Potency,[8],inactive
same,outcome,[9],inactive
C=CC(=O)OCCOC(=O)C=C,Potency,[1],inactive
same,Potency,[2],inactive
same,Potency,[3],inactive
same,Potency,[4],inactive
same,Potency,[5],inactive
same,Potency,[6],inactive
same,Potency,[10],inactive
same,Potency,[7],inactive
same,Potency,[8],inactive
same,outcome,[9],inactive
O=C(O)c1cc(=O)c2ccccc2o1,Potency,[1],inactive
same,Potency,[2],inactive
same,Potency,[3],inactive
same,Potency,[4],inactive
same,Potency,[6],inactive
same,Potency,[10],inactive
same,Potency,[7],inactive
same,Potency,[8],inactive
same,outcome,[9],inactive
ClCCl,Potency,[1],inactive
same,Potency,[2],inactive
same,Potency,[3],inactive
same,Potency,[4],inactive
same,Potency,[5],inactive
same,Potency,[6],inactive
same,Potency,[7],inactive
same,Potency,[8],inactive
same,outcome,[9],inactive
COc1ccc(NC(=O)CC(C)=O)cc1,Potency,[1],inactive
same,Potency,[2],inactive
same,Potency,[3],inactive
same,Potency,[4],inactive
same,Potency,[5],inactive
same,Potency,[6],inactive
same,Potency,[7],inactive
same,Potency,[8],inactive
same,outcome,[9],inactive
CCCC1CCC(=O)CC1,Potency,[1],inactive
same,Potency,[2],inactive
same,Potency,[3],inactive
same,Potency,[4],inactive
same,Potency,[5],inactive
same,Potency,[6],inactive
same,Potency,[7],inactive
same,Potency,[8],inactive
same,outcome,[9],inactive
CC(C)CCCCCOC(=O)CCS,Potency,[1],inactive
same,Potency,[2],inactive
same,Potency,[3],inactive
same,Potency,[4],inactive
same,Potency,[6],inactive
same,Potency,[10],inactive
same,Potency,[7],inactive
same,Potency,[8],inactive
same,outcome,[9],inactive
Cc1ccc(C)cc1,Potency,[1],inactive
same,Potency,[2],inactive
same,Potency,[3],inactive
same,Potency,[4],inactive
same,Potency,[6],inactive
same,Potency,[10],inactive
same,Potency,[7],inactive
same,Potency,[8],inactive
same,outcome,[9],inactive
O=C(O)CCN(C1(C(=O)NO)CCCC1)S(=O)(=O)c1ccc(Oc2ccc(F)cc2)cc1,Potency,[1],inactive
same,Potency,[2],inactive
same,Potency,[3],inactive
same,Potency,[4],inactive
same,Potency,[6],inactive
same,Potency,[10],inactive
same,Potency,[7],inactive
same,Potency,[8],inactive
same,outcome,[9],inactive
OC[C@H]1O[C@H](O[C@H]2O[C@H](CO)[C@@H](O)[C@H](O)[C@H]2O)[C@H](O)[C@@H](O)[C@@H]1O,Potency,[1],inactive
same,Potency,[2],inactive
same,Potency,[3],inactive
same,Potency,[4],inactive
same,Potency,[6],inactive
same,Potency,[10],inactive
same,Potency,[7],inactive
same,Potency,[8],inactive
same,outcome,[9],inactive
O=C(O)CN(CCN(CC(=O)O)CC(=O)O)CC(=O)O,"activity change, negative = cytotoxicity",[1],0.548% [at 3.27 µM]
same,Potency,[2],0.0097 µM (active)
same,"activity change, negative = inhibition",[3],7.88% [at 3.27 µM]
same,"activity change, negative = cytotoxicity",[4],3.78% [at 3.27 µM]
same,"viability change, negative = cytotoxic",[6],-0.549% [at 2.72 µM]
same,"activity change, negative = cytotoxicity",[10],9.65% [at 2.72 µM]
same,activation,[7],-0.839% [at 2.72 µM]
CC(CO)Oc1ccccc1 (stereo not given),Potency,[1],inactive
same,Potency,[2],inactive
same,Potency,[3],inactive
same,Potency,[4],inactive
same,Potency,[5],inactive
same,Potency,[6],inactive
same,Potency,[10],inactive
same,Potency,[7],inactive
same,Potency,[8],inactive
same,outcome,[9],inactive
Nc1nc(N)nc(-c2cc(Cl)ccc2Cl)n1,Potency,[1],inactive
same,Potency,[2],inactive
same,Potency,[3],inactive
same,Potency,[4],inactive
same,Potency,[5],inactive
same,Potency,[6],inactive
same,Potency,[7],inactive
same,Potency,[8],inactive
same,outcome,[9],inactive
